From PubChem BioAssay
For part of these data: Entries with a potency or affinity are not part of this list. Active and inactive are the calls of the source. No rule for the calls is given here.

Each molecule was assayed against Plasmodium falciparum protein kinase 6 (PK6, PF3D7_1337100) (UniProt Q8IDW1) (assay: PfPK6 kinase inhibitors, biochemical, TCAMS library (AID 1159586)). Conditions: recombinant PfPK6, Kinase-Glo ATP depletion luminescence.
Plasmodium falciparum protein kinase 6 (PK6, PF3D7_1337100), sequence (Q8IDW1 1-305): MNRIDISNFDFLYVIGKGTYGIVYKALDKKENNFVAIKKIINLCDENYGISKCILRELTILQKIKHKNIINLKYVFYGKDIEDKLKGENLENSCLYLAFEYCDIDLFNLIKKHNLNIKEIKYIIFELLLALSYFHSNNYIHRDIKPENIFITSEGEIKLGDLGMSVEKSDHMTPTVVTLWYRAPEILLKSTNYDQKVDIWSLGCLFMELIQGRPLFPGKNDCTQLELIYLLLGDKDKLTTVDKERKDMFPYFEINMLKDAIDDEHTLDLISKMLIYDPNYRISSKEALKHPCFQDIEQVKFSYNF

Row | SMILES | outcome
1 | COCCNCc1ccc(-c2ccc(CN(C(=O)NC3CCCCC3)C3CCN(Cc4ccccc4)CC3)cc2)cc1 | inactive
2 | CC[C@H]1CN2CC[C@H]1C[C@H]2[C@H](O)c1cc(Cl)nc2ccc(OC)cc12 | inactive
3 | CC(=O)Nc1ccc2[nH]cc(C3CCN(CC4CCN(C(=O)/C=C/c5ccc(Cl)c(Cl)c5)CC4)CC3)c2c1 | inactive
4 | COc1ccccc1CNCC(O)c1cc(C(F)(F)F)ccc1C(F)(F)F (stereo not drawn) | inactive
5 | CC(C)CNCc1ccc(-c2ccc(CN(C(=O)NC3CCCCC3)C3CCN(Cc4ccccc4)CC3)cc2)cc1 | inactive
6 | O=C(Nc1cc(C(F)(F)F)cc(C(F)(F)F)c1)N1CCC(CN2CCC(c3c[nH]c4ccccc34)CC2)CC1 | inactive
7 | COc1ccc(OC)c(CNCC(O)c2cc(C(F)(F)F)cc(C(F)(F)F)c2)c1 (stereo not drawn) | inactive
8 | Cc1[nH]c2ccc(O)cc2c1C1CCN(CC2CCC(NC(=O)/C=C/c3ccc(Cl)c(Cl)c3)CC2)CC1 (stereo not drawn) | inactive
9 | CC[C@H]1CN2CC[C@H]1C[C@@H]2[C@@H](OC(=O)c1ccc(Cl)cc1)c1ccnc2ccc(OC)cc12 | inactive
10 | CC(=O)Nc1ccc(OCCN(CC(F)(F)F)c2ccc(C#N)cc2C(F)(F)F)cc1 | inactive
11 | COc1ccc(CC(C)NCC(O)c2cccc(Cl)c2F)cc1 (stereo not drawn) | inactive
12 | CN(c1cc(NC(=O)c2cccs2)ccn1)C1CCN(Cc2ccccc2)CC1 | inactive
13 | Cc1[nH]c2cc(F)ccc2c1C1=CCN(CCCCC2(C)C(=O)Nc3ccccc32)CC1 (stereo not drawn) | inactive
14 | Cc1cc(C(=O)NC2CCN(CC3(c4ccc(Cl)cc4)CCC3)CC2)on1 | inactive
15 | O=C(c1cc(C(=O)NCc2ccc(Cl)cc2)c(=O)n(Cc2ccc(Cl)cc2)c1)c1cc(Cl)ccc1O | inactive
16 | CCCc1c(C(=O)NC2CCC(CN3CCC(c4c[nH]c5ccccc45)CC3)CC2)cnn1-c1ccccc1 (stereo not drawn) | inactive
17 | Cc1cc2ccc(CNCCc3ccccc3Br)cc2nc1N | inactive
18 | CSc1ccc(C[C@@H](C)NC[C@H](O)c2cccc(Cl)c2)cc1 | inactive
19 | CC(=O)N(Cc1ccccc1-c1cccc(CNCCc2ccccc2)c1)C1CCN(Cc2ccccc2)CC1 | inactive
20 | CC(Cc1ccc(S(=O)(=O)N(C(C)C)C(C)C)cc1)NCC(O)c1cccc(C(F)(F)F)c1 (stereo not drawn) | inactive

Row | SMILES | outcome
21 | O=C(/C=C/c1ccc(Cl)c(Cl)c1)N1CCC(CN2CCC(c3c[nH]c4ccc(NS(=O)(=O)c5cccs5)cc34)CC2)CC1 | inactive
22 | COc1ccc(CC(C)NCC(O)c2cccc(Cl)c2)cc1C (stereo not drawn) | inactive
23 | CN1CC=C(c2c[nH]c3ccc(Oc4ccccc4)cc23)CC1 | inactive
24 | CC(Cc1ccc(NC(=O)[C@@H](C)NCCc2cccc(Cl)c2)cc1)NCCc1cccc(Cl)c1 (stereo partly drawn) | inactive
25 | Cc1csc(NC2=NCCN2)n1 | inactive
26 | O=C(C=Cc1cc([N+](=O)[O-])ccc1Cl)NC1CCC(CN2CCC(c3c[nH]c4ccccc34)CC2)CC1 (stereo not drawn) | inactive
27 | CC(=O)C1(c2ccccc2)CCN(CCC2(c3ccc(Cl)c(Cl)c3)CN(C(=O)C3CCCC3)CCO2)CC1 (stereo not drawn) | inactive
28 | S=C(NCCc1ccc(Cl)cc1)NC1CCC(CN2CCC(c3c[nH]c4ccccc34)CC2)CC1 (stereo not drawn) | inactive
29 | CC(Cc1ccc(SC(C)(C)C)cc1)NCC(O)c1cccc(Cl)c1 (stereo not drawn) | inactive
30 | CS(=O)(=O)Nc1ccc2[nH]cc(C3CCN(CC4CCN(C(=O)/C=C/c5ccc(Cl)c(Cl)c5)CC4)CC3)c2c1 | inactive
31 | C=C[C@@H]1CN2CC[C@H]1C[C@H]2[C@H](O)c1cc(-c2ccc(Cl)cc2)nc2ccc(OC)cc12 | inactive
32 | OC(CNCc1ccccc1OC(F)F)c1cccc(C(F)(F)F)c1 (stereo not drawn) | inactive
33 | C#CCN1CCC2=C(C1)c1c(O)cc(C(C)CCCc3ccc(F)cc3)cc1OC2(C)C (stereo not drawn) | inactive
34 | CC[C@H]1CN2CC[C@H]1C[C@H]2[C@H](O)c1cc(-c2ccc3ccccc3c2)nc2ccc(OC)cc12 | inactive
35 | COc1ccc2[nH]cc(C3=CCN(C[C@H]4C[C@@H]4C(=O)c4ccccc4)CC3)c2n1 | inactive
36 | O=C1Nc2cccc3c2C1(CCCCCN1CC=C(c2c[nH]c4ccccc24)CC1)CCC3 (stereo not drawn) | inactive
37 | COC(C(=O)OCCC1CCCN1C)(c1ccccc1)c1ccccc1 (stereo not drawn) | inactive
38 | CC(Cc1ccc(Oc2ccc(Cl)cc2)cc1)NCC(O)c1cccc(Cl)c1 (stereo not drawn) | inactive
39 | O=C(CCc1ccco1)NC1CCN(CC2(c3ccc(Cl)cc3)CCC2)CC1 | inactive

These molecules were tested against Protein kinase 7 (PK7), Plasmodium falciparum 3D7 (PF3D7_0213400) (UniProt Q7YTF7) (assay: inhibition of Plasmodium PK7 catalytic activity – biochemical, TCAMS antimalarial set, Kinase-Glo luminescence (AID 1159587)). Conditions: recombinant PfPK7, Kinase-Glo ATP depletion luminescence.
Protein kinase 7 (PK7), Plasmodium falciparum 3D7 (PF3D7_0213400), sequence (Q7YTF7 1-343): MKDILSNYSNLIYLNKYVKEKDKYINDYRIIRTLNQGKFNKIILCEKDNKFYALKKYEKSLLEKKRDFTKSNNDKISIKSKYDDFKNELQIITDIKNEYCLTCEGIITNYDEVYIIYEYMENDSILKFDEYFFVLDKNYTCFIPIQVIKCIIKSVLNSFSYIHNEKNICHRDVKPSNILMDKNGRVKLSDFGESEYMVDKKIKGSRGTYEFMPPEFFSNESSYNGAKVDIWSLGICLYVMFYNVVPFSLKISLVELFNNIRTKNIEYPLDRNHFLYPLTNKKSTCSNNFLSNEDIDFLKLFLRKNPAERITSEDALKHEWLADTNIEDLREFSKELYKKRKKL

Row | SMILES | outcome
40 | COCCNCc1ccc(-c2ccc(CN(C(=O)NC3CCCCC3)C3CCN(Cc4ccccc4)CC3)cc2)cc1 | inactive
41 | CC[C@H]1CN2CC[C@H]1C[C@H]2[C@H](O)c1cc(Cl)nc2ccc(OC)cc12 | inactive
42 | CC(=O)Nc1ccc2[nH]cc(C3CCN(CC4CCN(C(=O)/C=C/c5ccc(Cl)c(Cl)c5)CC4)CC3)c2c1 | inactive
43 | COc1ccccc1CNCC(O)c1cc(C(F)(F)F)ccc1C(F)(F)F (stereo not drawn) | inactive
44 | CC(C)CNCc1ccc(-c2ccc(CN(C(=O)NC3CCCCC3)C3CCN(Cc4ccccc4)CC3)cc2)cc1 | inactive
45 | O=C(Nc1cc(C(F)(F)F)cc(C(F)(F)F)c1)N1CCC(CN2CCC(c3c[nH]c4ccccc34)CC2)CC1 | inactive
46 | COc1ccc(OC)c(CNCC(O)c2cc(C(F)(F)F)cc(C(F)(F)F)c2)c1 (stereo not drawn) | inactive
47 | Cc1[nH]c2ccc(O)cc2c1C1CCN(CC2CCC(NC(=O)/C=C/c3ccc(Cl)c(Cl)c3)CC2)CC1 (stereo not drawn) | inactive
48 | CC[C@H]1CN2CC[C@H]1C[C@@H]2[C@@H](OC(=O)c1ccc(Cl)cc1)c1ccnc2ccc(OC)cc12 | inactive
49 | CC(=O)Nc1ccc(OCCN(CC(F)(F)F)c2ccc(C#N)cc2C(F)(F)F)cc1 | inactive
50 | COc1ccc(CC(C)NCC(O)c2cccc(Cl)c2F)cc1 (stereo not drawn) | inactive
51 | CN(c1cc(NC(=O)c2cccs2)ccn1)C1CCN(Cc2ccccc2)CC1 | inactive
52 | Cc1[nH]c2cc(F)ccc2c1C1=CCN(CCCCC2(C)C(=O)Nc3ccccc32)CC1 (stereo not drawn) | inactive
53 | Cc1cc(C(=O)NC2CCN(CC3(c4ccc(Cl)cc4)CCC3)CC2)on1 | inactive
54 | O=C(c1cc(C(=O)NCc2ccc(Cl)cc2)c(=O)n(Cc2ccc(Cl)cc2)c1)c1cc(Cl)ccc1O | inactive
55 | CCCc1c(C(=O)NC2CCC(CN3CCC(c4c[nH]c5ccccc45)CC3)CC2)cnn1-c1ccccc1 (stereo not drawn) | inactive
56 | Cc1cc2ccc(CNCCc3ccccc3Br)cc2nc1N | inactive
57 | CSc1ccc(C[C@@H](C)NC[C@H](O)c2cccc(Cl)c2)cc1 | inactive
58 | CC(=O)N(Cc1ccccc1-c1cccc(CNCCc2ccccc2)c1)C1CCN(Cc2ccccc2)CC1 | inactive
59 | CC(Cc1ccc(S(=O)(=O)N(C(C)C)C(C)C)cc1)NCC(O)c1cccc(C(F)(F)F)c1 (stereo not drawn) | inactive

Row | SMILES | outcome
60 | O=C(/C=C/c1ccc(Cl)c(Cl)c1)N1CCC(CN2CCC(c3c[nH]c4ccc(NS(=O)(=O)c5cccs5)cc34)CC2)CC1 | inactive
61 | COc1ccc(CC(C)NCC(O)c2cccc(Cl)c2)cc1C (stereo not drawn) | inactive
62 | CN1CC=C(c2c[nH]c3ccc(Oc4ccccc4)cc23)CC1 | inactive
63 | CC(Cc1ccc(NC(=O)[C@@H](C)NCCc2cccc(Cl)c2)cc1)NCCc1cccc(Cl)c1 (stereo partly drawn) | inactive
64 | Cc1csc(NC2=NCCN2)n1 | inactive
65 | O=C(C=Cc1cc([N+](=O)[O-])ccc1Cl)NC1CCC(CN2CCC(c3c[nH]c4ccccc34)CC2)CC1 (stereo not drawn) | inactive
66 | CC(=O)C1(c2ccccc2)CCN(CCC2(c3ccc(Cl)c(Cl)c3)CN(C(=O)C3CCCC3)CCO2)CC1 (stereo not drawn) | inactive
67 | S=C(NCCc1ccc(Cl)cc1)NC1CCC(CN2CCC(c3c[nH]c4ccccc34)CC2)CC1 (stereo not drawn) | inactive
68 | CC(Cc1ccc(SC(C)(C)C)cc1)NCC(O)c1cccc(Cl)c1 (stereo not drawn) | inactive
69 | CS(=O)(=O)Nc1ccc2[nH]cc(C3CCN(CC4CCN(C(=O)/C=C/c5ccc(Cl)c(Cl)c5)CC4)CC3)c2c1 | inactive
70 | C=C[C@@H]1CN2CC[C@H]1C[C@H]2[C@H](O)c1cc(-c2ccc(Cl)cc2)nc2ccc(OC)cc12 | inactive
71 | OC(CNCc1ccccc1OC(F)F)c1cccc(C(F)(F)F)c1 (stereo not drawn) | inactive
72 | C#CCN1CCC2=C(C1)c1c(O)cc(C(C)CCCc3ccc(F)cc3)cc1OC2(C)C (stereo not drawn) | inactive
73 | CC[C@H]1CN2CC[C@H]1C[C@H]2[C@H](O)c1cc(-c2ccc3ccccc3c2)nc2ccc(OC)cc12 | inactive
74 | COc1ccc2[nH]cc(C3=CCN(C[C@H]4C[C@@H]4C(=O)c4ccccc4)CC3)c2n1 | inactive
75 | O=C1Nc2cccc3c2C1(CCCCCN1CC=C(c2c[nH]c4ccccc24)CC1)CCC3 (stereo not drawn) | inactive
76 | COC(C(=O)OCCC1CCCN1C)(c1ccccc1)c1ccccc1 (stereo not drawn) | inactive
77 | CC(Cc1ccc(Oc2ccc(Cl)cc2)cc1)NCC(O)c1cccc(Cl)c1 (stereo not drawn) | inactive
78 | O=C(CCc1ccco1)NC1CCN(CC2(c3ccc(Cl)cc3)CCC2)CC1 | inactive
